# Reference: PubChem BioAssay (EPA / NIEHS)
# Calls of active or inactive are those of the source. How the source made its calls: active means hit-call score of the fitted dose curve at least 0.9, where 1 is the maximum; inactive means score below 0.9.
# Assay: APR_HepG2_p53Act_72hr: Apredica 72-hour HepG2 Assay for p53 Activation (AID 2282923);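 further: average cellular p53 protein immunofluorescence intensity in HepG2 cells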
# Details: high-content imaging, actives raise or lower the signal
# Procedure: APR_HepG2_72hr is a cell-based, multiplexed-readout assay that uses HepG2, a human liver cell line, with measurements taken at 72 hours after chemical dosing in a 384-well plate.APR_HepG2_p53Act_72hr is one of 10 assay component(s) measured or calculated from the APR_HepG2_72hr assay. It is designed to make measurements of dna content, a form of viability reporter, as detected with fluorescence intensity signals by HCS Fluorescent Imaging technology.Data from the assay component APR_HepG2_p53Act_72hr was analyzed into 1 assay endpoint. This assay endpoint, APR_HepG2_p53Act_72hr, was analyzed with bidirectional fitting relative to DMSO as the negative control and baseline of activity. Using a type of viability reporter, measures of protein for gain or loss-of-signal activity can be used to understand the signaling at the pathway-level as they relate to the gene TP53. Furthermore, this assay endpoint can be referred to as a primary readout, because this assay has produced multiple assay endpoints where this one serves a signaling function. To generalize the intended target to other relatable targets, this assay endpoint is annotated to the dna binding intended target family, where the subfamily is tumor suppressor.
# Cells were treated with dimethyl sulfoxide (DMSO) as a solvent control at a final concentration of 0.5% v/v or with compounds in DMSO with a resulting final DMSO concentration of 0.5% v/v. Compound treatment was done at concentrations of 0.39, 0.78, 1.56, 3.12, 6.24, 12.5, 25, 50, 100, and 200 uM in duplicate on each plate. Cells were treated with compounds for 1, 24, or 72 hr. Carbonyl […] m-chloro-phenylhydrazone (CCCP) and taxol were used as positive controls for mitochondrial function and cytoskeletal stability, respectively; DMSO served as the negative control for this experiment. Cells were fixed by the direct addition of 50 uL formaldehyde in Hank's Balanced Salt Solution (HBSS) to a final concentration of 3.7%. After incubation in the fixation medium for 30 min at room temperature (293-298 K), cells were rinsed twice with HBSS and treated with cell permeabilization buffer (16 uL of 0.5% Triton X-100) for 10 min at room temperature (293-298 K) before labeling. For mitochondrial membrane potential and mitochondrial measurements, pre-fixed cells were incubated with 50 uL of MitoTracker Red CMXRos (Invitrogen) at a concentration of 250 nM for 30 min before fixation. In the remaining cases, post-fixed cells were labeled by incubation with a multiplexed mixture of primary antibodies in HBSS for 60 min at room temperature (293-298 K) to detect immunoreactivity of c-Jun (1:500), phospho-histone H3 (1:100), phospho-histone H2A.x (1:200), p53 (1:400), alpha-tubulin (1:200) and Hoechst 33342 (2 ug/mL). Cells were labeled for multiplexed imaging on two separate plates: a) Hoechst 33342, MitoTracker Red, phospho-histone H3, and alpha-tubulin, and b) Hoechst 33342, phospho-histone H2A.x, and c-Jun. A final rinse with HBSS (50 uL) was performed before analysis. The primary and secondary antibodies for the proteins were phospho-histone H3 (rabbit anti-phospho-histone H3 and FITC-donkey anti-rabbit IgG), phospho-histone H2A.x (mouse anti-phospho-histone H2A.x and FITC-donkey anti-mouse IgG), c-Jun (rabbit anti-phospho-c-Jun and Cy3-donkey anti-rabbit IgG), p53 (sheep anti-p53 and Cy5-donkey anti-sheep IgG), alpha-tubulin (mouse anti-alpha-tubulin and Cy5-donkey anti-mouse IgG). These antibodies are available as the CellCiphr HepG2 assay kit (Millipore).Digital images of each well were captured using a Cellomics ArrayScan VTI (Thermo Scientific Cellomics) (0.8 NA objective, 0.63x optical coupler, and XF-93 filter set) at 20x magnification. The images were acquired using the autofocus feature of the ArrayScan instrument, which entails the following steps. First, the camera focuses on channel 1 (Hoechst 33342), where nuclei are identified. Second, a Z offset of 1 um is used for capturing mitochondria (MitoTracker Red). […]
SMILES,AC50,outcome
CN(C)c1ccc(C(=O)c2ccc(N(C)C)cc2)cc1,0.292 µM (active),–
CC(O)CCO (stereo not given),–,inactive
CCN(CC)CCO,–,inactive
N#CC(Br)(Br)C(N)=O,–,inactive
OCCCBr,–,inactive
CNC(=O)Oc1cccc2c1OC(C)(C)C2,–,inactive
Cc1ccc(N)cc1,–,inactive
Brc1ccc(Oc2ccccc2)cc1,–,inactive
[As]#[In],–,inactive
Clc1ccc(C(c2ccc(Cl)cc2)C(Cl)Cl)cc1,87.1 µM (active),–
CCCCCCCCOC(=O)c1ccc(C(=O)OCCCCCCCC)c(C(=O)OCCCCCCCC)c1,–,inactive
ClCCOCCCl,–,inactive
O=C(Oc1ccc(Br)cc1)N1CCN2CCC1CC2,103 µM (active),–
C1=Cc2cccc3cccc1c23,–,inactive
O=C(O)C1C2CCC(O2)C1C(=O)O (stereo not given),21.2 µM (active),–
CCOc1cccc(C2(N3CCN(c4ccccc4)CC3)CCC(C)CC2)c1 (stereo not given),–,inactive
CCC(C)c1ccc(O)cc1 (stereo not given),–,inactive
ClC1=C(Cl)C2(Cl)C3C(Cl)C=CC3C1(Cl)C2(Cl)Cl (stereo not given),63.7 µM (active),–
CS(=O)(=O)NC(=O)c1cc(Oc2ccc(C(F)(F)F)cc2Cl)ccc1[N+](=O)[O-],–,inactive
COP(=S)(OC)SCN1C(=O)c2ccccc2C1=O,–,inactive

SMILES,AC50,outcome
CCN(CC)N=O,–,inactive
COC(=O)Nc1nc2ccccc2[nH]1,2.8 µM (active),–
CN(C)c1ccccc1,–,inactive
Nc1ccc([N+](=O)[O-])cc1,–,inactive
CN(C)C(=O)Nc1ccc(Cl)cc1,–,inactive
C=CCc1ccc2c(c1)OCO2,–,inactive
ClC1=C(Cl)[C@]2(Cl)[C@H]3[C@H]([C@@H]4C=C[C@H]3C4)[C@@]1(Cl)C2(Cl)Cl,45.3 µM (active),–
Oc1ccc2ccc3cccc4ccc1c2c34,–,inactive
CN(C)[C@@H]1C(=O)C(C(N)=O)=C(O)[C@@]2(O)C(=O)C3=C(O)c4c(O)cccc4[C@@](C)(O)[C@H]3C[C@@H]12,–,inactive
Cc1cccc(N)c1N,–,inactive
c1ccc(C2CO2)cc1 (stereo not given),–,inactive
[Cl-].[Cl-].[Hg+2],–,inactive
O=C(N[C@H](c1ccccc1)[C@@H]1CN2CCC1CC2)c1c(Cl)ccc(C(F)(F)F)c1Cl,–,inactive
Nc1ccc(Oc2ccc(N)cc2)cc1,–,inactive
CC(C)(C)OOC(=O)c1ccccc1,21.5 µM (active),–
CCCCCCCCn1sccc1=O,3.54 µM (active),–
Clc1ccc(Cl)c(Cl)c1,–,inactive
[O-][Cl+]O,–,inactive
OCCCl,–,inactive
CC(C)(C)OOC(C)(C)CCC(C)(C)OOC(C)(C)C,–,inactive
